In PubChem BioAssay:
Activity calls are given as the source filed them.

Columns and labels:
[1] = test system: Plasmodium falciparum Sir2 (PF13_0152, Sir2A); experiment: pfSir2 binders on small-molecule microarrays, primary screen, biochemical, small-molecule microarray, 635 nm fluorescence (AID 1098); settings: small-molecule microarray binding, fluorescence 635 nm; higher = more signal;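 also: score merges spot fluorescence intensity with its signal-to-noise ratio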
[2] = small-molecule microarray binders of probe aDKK1, primary screen, biochemical, biotinylated probe, 635/667 nm fluorescence (AID 1099); settings: higher = more signal;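 also: score merges 667nm spot fluorescence with signal to noise across triplicate slides; reference of the scale not given here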
[3] = small-molecule microarray binders of probe aCHRDL2, primary screen, biochemical, biotinylated probe, 635/667 nm fluorescence (AID 1100); settings: higher = more signal
[4] = splicing luciferase reporter signal modulators, primary screen, spliceosome inhibition project, cell-based, HEK293, splice +/- reporter (AID 1101); settings: luminescence, 24 h, higher = more signal, called active from +8 up or from −8 down;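 also: HEK293 cells carrying a splicing-competent luciferase reporter gene; test concentration not given here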
[5] = molecular target: Fibroblast growth factor 10 (Homo sapiens) (UniProt O15520); experiment: FGF10 binders on small-molecule microarrays, primary screen, biochemical, small-molecule microarray, 635 nm fluorescence (AID 1102); settings: FGF10 binding, fluorescence 635 nm, higher = more signal
Sequence of Fibroblast growth factor 10 (Homo sapiens) (O15520 whole entry, looked up): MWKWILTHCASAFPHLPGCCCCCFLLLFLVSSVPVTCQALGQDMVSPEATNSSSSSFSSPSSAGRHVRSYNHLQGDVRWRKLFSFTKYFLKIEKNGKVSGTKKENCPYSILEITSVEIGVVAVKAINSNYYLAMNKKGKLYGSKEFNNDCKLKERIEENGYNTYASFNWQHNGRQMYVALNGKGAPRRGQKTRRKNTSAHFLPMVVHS

[6] = test system: glycogen synthase kinase-3 (GSK3A per assay name; protocol says GSK3B); experiment: GSK3 binders on small-molecule microarrays, primary screen, biochemical, small-molecule microarray, 635 nm fluorescence, GSK3A (AID 1103); settings: small-molecule microarray binding, fluorescence 635 nm; higher = more signal; also: the record names both GSK3A and GSK3B
[7] = molecular target: Epidermal growth factor receptor (Homo sapiens) (UniProt P00533); experiment: EGFR binders on small-molecule microarrays, primary screen, biochemical, small-molecule microarray, 635 nm fluorescence (AID 1104); settings: EGFR binding, higher = more signal;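 also: score merges 667 nm emission intensity with spot signal to noise over triplicate slides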
Sequence of Epidermal growth factor receptor (Homo sapiens) (P00533 whole entry, looked up): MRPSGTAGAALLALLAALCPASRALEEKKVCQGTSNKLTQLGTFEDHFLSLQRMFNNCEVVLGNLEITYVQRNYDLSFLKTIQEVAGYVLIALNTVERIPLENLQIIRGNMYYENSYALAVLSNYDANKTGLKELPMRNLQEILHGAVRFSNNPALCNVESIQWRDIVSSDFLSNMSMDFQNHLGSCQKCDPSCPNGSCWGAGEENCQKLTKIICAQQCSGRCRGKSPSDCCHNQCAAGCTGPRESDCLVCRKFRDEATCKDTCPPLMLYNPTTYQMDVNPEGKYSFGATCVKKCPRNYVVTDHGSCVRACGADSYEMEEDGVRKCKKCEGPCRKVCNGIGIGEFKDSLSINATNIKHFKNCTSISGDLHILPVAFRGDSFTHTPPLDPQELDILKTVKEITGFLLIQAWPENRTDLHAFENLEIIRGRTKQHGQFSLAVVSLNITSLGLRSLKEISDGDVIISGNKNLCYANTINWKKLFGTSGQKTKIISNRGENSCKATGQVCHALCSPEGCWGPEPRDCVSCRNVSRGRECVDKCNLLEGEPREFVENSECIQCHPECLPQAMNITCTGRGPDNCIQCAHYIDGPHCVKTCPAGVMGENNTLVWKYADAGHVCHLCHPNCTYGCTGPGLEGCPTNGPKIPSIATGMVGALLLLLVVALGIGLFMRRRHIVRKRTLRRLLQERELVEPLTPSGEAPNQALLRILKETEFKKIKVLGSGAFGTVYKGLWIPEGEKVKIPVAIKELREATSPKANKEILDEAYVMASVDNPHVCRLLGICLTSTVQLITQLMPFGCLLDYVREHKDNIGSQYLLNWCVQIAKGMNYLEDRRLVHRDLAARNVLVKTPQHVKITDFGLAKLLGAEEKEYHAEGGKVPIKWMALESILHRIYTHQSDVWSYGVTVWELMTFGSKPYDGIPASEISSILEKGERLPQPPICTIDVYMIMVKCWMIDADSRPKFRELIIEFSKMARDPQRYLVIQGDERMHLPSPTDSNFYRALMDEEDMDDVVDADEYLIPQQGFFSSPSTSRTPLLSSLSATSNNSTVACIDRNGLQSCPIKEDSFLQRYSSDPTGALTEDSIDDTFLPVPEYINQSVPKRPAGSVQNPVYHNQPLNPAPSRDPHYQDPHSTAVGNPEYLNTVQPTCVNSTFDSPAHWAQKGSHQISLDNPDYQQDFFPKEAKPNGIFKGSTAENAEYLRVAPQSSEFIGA

[8] = molecular target: Follistatin-related protein 3 (Homo sapiens) (UniProt O95633); experiment: FSTL3 binders on small-molecule microarrays, primary screen, biochemical, small-molecule microarray, 635 nm fluorescence (AID 1105); settings: FSTL3 binding, higher = more signal;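 also: score merges emission near 667 nm and signal to noise per printed spot across three slides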
Sequence of Follistatin-related protein 3 (Homo sapiens) (O95633 whole entry, looked up): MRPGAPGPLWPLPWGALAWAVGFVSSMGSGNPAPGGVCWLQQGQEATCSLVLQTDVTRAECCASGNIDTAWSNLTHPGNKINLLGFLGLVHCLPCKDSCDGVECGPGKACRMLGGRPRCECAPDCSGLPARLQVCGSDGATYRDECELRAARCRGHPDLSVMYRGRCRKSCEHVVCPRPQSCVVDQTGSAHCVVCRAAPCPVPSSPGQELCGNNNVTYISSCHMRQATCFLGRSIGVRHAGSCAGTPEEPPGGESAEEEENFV

[9] = molecular target: Dickkopf-related protein 1 (Homo sapiens) (UniProt O94907); experiment: DKK1 binders on small-molecule microarrays, primary screen, biochemical, small-molecule microarray, 635 nm fluorescence scan (AID 1106); settings: DKK1 binding, higher = more signal;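 also: score merges emission near 667 nm with signal to noise over three replicate slides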
Sequence of Dickkopf-related protein 1 (Homo sapiens) (O94907 whole entry, looked up): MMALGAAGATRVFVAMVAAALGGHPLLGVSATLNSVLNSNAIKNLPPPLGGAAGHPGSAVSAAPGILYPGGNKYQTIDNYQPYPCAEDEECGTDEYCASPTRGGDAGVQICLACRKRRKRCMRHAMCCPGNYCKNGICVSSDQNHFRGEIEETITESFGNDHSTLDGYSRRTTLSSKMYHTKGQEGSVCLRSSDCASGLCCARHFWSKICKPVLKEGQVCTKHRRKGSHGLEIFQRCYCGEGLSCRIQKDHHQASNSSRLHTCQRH

[10] = test system: Inhibin beta A chain (activin A); experiment: INHBA (activin A) binders on microarrays, primary screen, biochemical, small-molecule microarray, 635 nm fluorescence scan (AID 1107); settings: small-molecule microarray binding, higher = more signal;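 also: mouse activin A protein probed at 4.33 µg/mL on printed slides; score merges bound-protein fluorescence near 667 nm with spot signal-to-noise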

| Compound | composite z-score [1] | composite z-score [2] | composite z-score [3] | z-score [4] | composite z-score [5] | composite z-score [6] | composite z-score [7] | composite z-score [8] | composite z-score [9] | composite z-score [10] |
| --- | --- | --- | --- | --- | --- | --- | --- | --- | --- | --- |
| COC(=O)[C@@]1(Cc2ccc(OC)cc2)[C@@H]2[C@@H](CC(=O)[C@H]2CC(=O)C(=O)N(C)C)CN1C(=O)c1ccccc1 | 0.625 | 1.64 | 1.49 | -1.53 (inactive) | 1.27 | 1.18 | 0.638 | 1.17 | -0.458 | 0.18 |
| C=CCNC(=O)[C@H]1[C@@H]2C(=O)O[C@@H](c3ccccc3)[C@@H](c3ccccc3)N2[C@@H](c2ccc(O)cc2)[C@]12C(=O)Nc1ccc(C#CCC(C(=O)OC)C(=O)OC)cc12 | -0.147 | 0.199 | 0.599 | -0.0204 (inactive) | 0.727 | 1.04 | -0.195 | 0.339 | 0.415 | 1.08 |
| COc1ccc([Si](C)(C)[C@H]2[C@H](CC(=O)N(CCO)Cc3ccccc3)O[C@@]3(C(=O)N(Cc4ccc(N5C(=O)c6cccc7cccc5c67)cc4)c4ccccc43)[C@@H]2C)cc1 | 0.899 | 0.0486 | 0.0598 | -1.1 (inactive) | 0.994 | -0.461 | 0.303 | 0.614 | 0.541 | 0.803 |
| O=C(NC1CC1)[C@@H]1c2ccccc2C(=O)N(C2CCCCC2)[C@H]1c1ccc(CO)cc1 | 0.891 | 1.84 | 0.989 | -0.496 (inactive) | 0.055 | 0.286 | 0.0989 | 0.208 | 0.139 | -0.24 |
| CC(C)c1ccc(NN2C(C(O)C3=C[C@H]4C[C@@H](C3)C4(C)C)C=CC3C(=O)N(c4ccccc4)C(=O)C32)cc1 (stereo not given in full) | 0.969 | 0.886 | 0.665 | -0.0409 (inactive) | 0.409 | 0.577 | 0.366 | 0.827 | 0.245 | 0.829 |
| C[C@]1(C(=O)NC2CC2)c2ccccc2C(=O)N(Cc2cc(F)cc(C(F)(F)F)c2)[C@H]1c1ccc(CO)cc1 | 0.938 | -0.554 | 0.87 | -0.224 (inactive) | -0.698 | -1.08 | -1.16 | -0.801 | -1.46 | -0.672 |
| CCCCCCc1nc(-c2ccc(OC)nc2)c(C)c2c1[Si](C(C)C)(C(C)C)OC2 | -0.299 | -0.202 | -0.358 | -2 (inactive) | -0.168 | -0.264 | 0.218 | 0.565 | 1.03 | 0.444 |
| CCOC(=O)C1=CCC(c2cccn2C(=O)OC(C)(C)C)N(S(=O)(=O)c2ccc(C)cc2)C1 (stereo not given) | 1.45 | 0.484 | 0.574 | -0.799 (inactive) | 0.404 | 1.3 | 0.698 | 0.922 | 0.0815 | 1.46 |
| CCOC(=O)C[C@H]1[C@H](OC(=O)c2ccc(-c3ccccc3)cc2)[C@@H](NC(=O)C2CCCCC2)c2cc(OCCCO)ccc2N1C(=O)Cc1ccc(OC)cc1 | -0.186 | 0.0229 | 0.0338 | -0.772 (inactive) | 0.135 | 0.178 | 0.273 | 0.217 | 0.0901 | 0.647 |
| [N-]=[N+]=NCc1ccccc1[C@H]1OC(c2ccc(OCCCO)cc2)=N[C@@]1(Cc1ccccc1N=[N+]=[N-])C(=O)N1CCOCC1 | 1.02 | 0.596 | 0.828 | -0.1 (inactive) | 0.458 | 1.1 | -0.292 | 0.29 | -0.287 | 0.594 |
| CN1C(=O)C2C=CC(C(O)c3ccc(I)cc3)N(N(c3ccccc3)c3ccccc3)C2C1=O (stereo not given) | 0.727 | -0.0078 | 0.914 | 1.19 (inactive) | -0.841 | -0.487 | -0.882 | -0.309 | -0.421 | 1.32 |
| C=CCC(OC(C)=O)[C@@H]1[C@@H](N(Cc2cccc3ccccc23)C(=O)c2ccc(C)cc2)c2cc(OCCCO)ccc2N1C(=O)Cc1ccc2ccccc2c1 (stereo not given in full) | -0.542 | 0.0891 | 0.135 | -1.86 (inactive) | -0.123 | -0.0662 | 0.13 | -0.345 | 0.248 | 1.34 |
| O=C1NC(=O)C2C1C=CC(C(O)C(O)CO)N2Nc1ccccn1 (stereo not given) | 0.0854 | -0.191 | -0.104 | -0.396 (inactive) | 0.183 | 0.335 | 0.386 | 0.178 | 0.173 | 0.0473 |
| O=C1C2C=CC(C(O)c3ccccn3)N(Nc3ccc([N+](=O)[O-])cc3)C2C(=O)N1c1ccccc1 (stereo not given) | 1.42 | 1.01 | 0.891 | 0.981 (inactive) | 0.37 | 0.377 | 0.0711 | 0.55 | -0.189 | 0.522 |
| O=C1C[C@@](C(=O)NCC(F)(F)F)(c2ccc([N+](=O)[O-])cc2)[C@@H](c2ccc(CO)cc2I)N1CC12CC3CC(CC(C3)C1)C2 | 1.5 | -0.113 | 0.0558 | -1.85 (inactive) | 0.343 | 0.785 | 0.237 | 0.406 | -0.0464 | 0.227 |
| O=C(O)C1=CC[C@H]2C(=O)N(c3ccccc3)C(=O)[C@@H]12 | 0.767 | 0.45 | 0.682 | 0.727 (inactive) | 0.855 | 1.04 | 0.325 | 1.11 | 0.0793 | 1.23 |

| Compound | composite z-score [1] | composite z-score [2] | composite z-score [3] | z-score [4] | composite z-score [5] | composite z-score [6] | composite z-score [7] | composite z-score [8] | composite z-score [9] | composite z-score [10] |
| --- | --- | --- | --- | --- | --- | --- | --- | --- | --- | --- |
| O=C1O[C@@H](c2ccccc2)[C@@H](c2ccccc2)N2[C@@H](c3ccccc3OCCO)[C@]3(C(=O)Nc4ccc(C#CC5(O)CCCCCC5)cc43)[C@@H](C(=O)N3CCCCCCC3)[C@H]12 | 2.16 | 3.21 | 1.84 | -1.3 (inactive) | 1.66 | 1.45 | 2.09 | 1.77 | 2.68 | 1.91 |
| O=C1c2ccccc2[C@](Cc2ccccc2I)(C(=O)NCCN2CCOCC2)[C@H](c2ccc(CO)cc2)N1Cc1ccccc1C(F)(F)F | 0.655 | -0.0516 | 0.358 | -0.0322 (inactive) | 0.275 | 0.484 | -0.288 | 0.276 | -0.419 | 0.734 |
| COc1ccc([Si](C)(C)[C@H]2[C@H](CC(=O)N3CCC[C@H]3CO)O[C@@]3(C(=O)N(C)c4c(Br)cc(C)cc43)[C@@H]2C)cc1 | 1.91 | 0.94 | 0.244 | 0.00593 (inactive) | 1.5 | 1.32 | 0.775 | 1.16 | 1.08 | 1.34 |
| CC(C)(C)OC(=O)CC[C@@]1(C(=O)N2CCOCC2)N=C(c2ccc(OCCCO)cc2)O[C@@H]1c1ccccc1CN=[N+]=[N-] | 1.23 | 0.956 | 1.15 | 0.178 (inactive) | 1.28 | 0.818 | 0.234 | 0.488 | -0.0447 | 1.01 |
| C=C1C(=O)C=C2CN(C(=O)c3ccccc3)[C@@](Cc3ccc(F)cc3)(C(=O)OC)[C@@H]12 | 0.641 | 1.16 | 1.21 | -0.756 (inactive) | 0.941 | 1.2 | -0.0735 | 1.06 | -0.519 | 1.05 |
| COC(=O)c1ccc(OC)c(/C=C\CC(OC(=O)c2ccncc2)c2ccccc2)c1 (stereo not given) | -0.475 | -0.367 | -0.43 | -2.07 (inactive) | 0.377 | 0.058 | 1.09 | 0.891 | 0.631 | 1.61 |
| CCCC=C(CCC)[C@@H](NC(=O)c1ccc(C(=O)OC)cc1)c1ccc(C(=O)OC)cc1 | -0.427 | 0.816 | 0.48 | -1.32 (inactive) | -0.363 | -0.197 | -0.195 | -0.0762 | -0.158 | 0.804 |
| CCOC(=O)C1=C[C@@H](C(C)(C)C)N(S(=O)(=O)c2ccc(C)cc2)[C@H]1c1ccc(OC)cc1 | 0.463 | 0.305 | -0.0462 | -1.5 (inactive) | 0.998 | 1.29 | 0.902 | 1.27 | 0.33 | 0.318 |
| CCOC(=O)C1=CCC(c2ccncc2)N(S(=O)(=O)c2ccc(C)cc2)C1 (stereo not given) | 1.03 | 0.205 | 0.198 | -1.3 (inactive) | 1.34 | 1.29 | 0.432 | 1.05 | 0.332 | 0.856 |
| O=C1O[C@H](c2ccccc2)[C@H](c2ccccc2)N2[C@H]1[C@@H](C(=O)Nc1nc3ccccc3s1)[C@]1(C(=O)Nc3ccccc31)[C@H]2c1ccccc1OCCO | 1.42 | 0.0289 | 0.505 | -0.539 (inactive) | 0.475 | 0.901 | -0.115 | 0.399 | -0.086 | 0.121 |
| CC(C)C[C@@H]1NC(=O)[C@H]2C[C@@H](C(=O)O)[C@@H](c3cccc(OCCO)c3)N2C1=O | 0.524 | 0.0083 | 0.677 | 0.256 (inactive) | 0.0039 | 0.969 | 0.193 | 1.2 | 1.11 | 1.19 |
| C=CC[C@@]1(C(=O)NCCCOC)N=C(c2ccc(OCCCO)cc2)O[C@@H]1c1ccccc1CN=[N+]=[N-] | 1.5 | 0.739 | 0.772 | -0.226 (inactive) | 1.38 | 1.31 | 0.0652 | 1.2 | -0.0117 | 1.14 |
| [N-]=[N+]=NCc1ccccc1[C@H]1OC(c2ccc(OCCCO)cc2)=N[C@@]1(Cc1ccccc1N=[N+]=[N-])C(=O)O | 1.07 | 1.08 | 0.904 | 0.258 (inactive) | 0.716 | 1.03 | -0.0317 | 0.783 | -0.107 | 0.987 |
| C[C@]1(C(=O)O)c2ccccc2C(=O)N(Cc2cc(C(F)(F)F)cc(C(F)(F)F)c2)[C@H]1c1ccc(CO)cc1 | -0.822 | 0.324 | 0.55 | 0.487 (inactive) | -0.04 | -0.25 | -0.641 | 0.142 | 0.123 | 0.41 |
| C=C[C@@H](CO)NS(=O)(=O)c1ccc(Br)cc1 | -1.62 | -0.267 | -0.0866 | -0.774 (inactive) | -0.398 | -0.986 | -0.288 | -0.459 | -0.0213 | 0.733 |
| CO[C@H]1O[C@H](CO)[C@@H](OC(=O)Nc2ccccc2)[C@@H]2OC(=O)[C@@H](Cc3ccccc3)C/C=C/C[C@H](Cc3ccccc3)C(=O)O[C@@H]12 | 1.46 | -0.172 | -0.0203 | 0.0457 (inactive) | 0.73 | 0.107 | -0.191 | 0.094 | 0.206 | 0.983 |
